Reference: PubChem BioAssay
A number with no mark means an inactive call. For part of these data: Measured potencies and affinities stand elsewhere. The source made the active and inactive calls. Unless noted, the rule behind the calls is not given here.

Legend:
[1] = antimalarial activity against Dd2 strain (AID 2302;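 active = growth inhibition above 50% at the single 2 µM test dose, taken to imply half-maximal potency below 2 µM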;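 note: 0% = DMSO untreated growth and 100% = chloroquine plus artemisinin killed control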); settings: P. falciparum Dd2 in RBCs, LDH growth readout, 72 h; at 2 µM; active compounds read high
[2] = HepG2 cytotoxicity, primary screen, cytotoxicity control for P. falciparum antimalarial project, cell-based, ATP luminescence (AID 2303;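 active = inhibition above 50%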;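 note: 0% = DMSO wells and 100% = digitonin-killed cells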); settings: HepG2 viability, 24-48 h, at 10 µM, active compounds read high
[3] = molecular target: L-lactate dehydrogenase (Plasmodium falciparum (isolate CDC / Honduras)) (UniProt Q27743); test: PfLDH activity inhibition – cell lysate, 3D7 strain, counter-screen for P. falciparum growth inhibition project (AID 2304);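 note: 0% = vehicle and 100% = reference inhibitor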; settings: P. falciparum 3D7 crude extract, LDH APAD/NBT absorbance; at 2 µM; active compounds read high
[4] = inhibition of 3D7 malaria parasite growth – strain 3D7 (AID 2306);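 note: 0% = DMSO wells and 100% = chloroquine plus artemisinin control wells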; settings: P. falciparum 3D7 erythrocytic growth, LDH absorbance, 72 h; at 2 µM; active compounds read high
[5] = molecular target: Calcium-dependent protein kinase 1 (Plasmodium falciparum (isolate 3D7)) (UniProt P62344); test: PfCDPK1 kinase inhibitors, biochemical, TCAMS library (AID 1159585; cut-off not given, nearly all actives have IC50 up to about 0.98 µM;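 note: inhibitors leave more ATP so luminescence rises with inhibition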); settings: recombinant PfCDPK1, Kinase-Glo ATP depletion luminescence
[6] = molecular target: Plasmodium falciparum protein kinase 6 (PK6, PF3D7_1337100) (UniProt Q8IDW1); test: PfPK6 kinase inhibitors, biochemical, TCAMS library (AID 1159586); settings: recombinant PfPK6, Kinase-Glo ATP depletion luminescence
[7] = molecular target: Protein kinase 7 (PK7), Plasmodium falciparum 3D7 (PF3D7_0213400) (UniProt Q7YTF7); test: inhibition of Plasmodium PK7 catalytic activity – biochemical, TCAMS antimalarial set, Kinase-Glo luminescence (AID 1159587); settings: recombinant PfPK7, Kinase-Glo ATP depletion luminescence
[8] = molecular target: Calcium-dependent protein kinase 4 (Plasmodium falciparum (isolate 3D7)) (UniProt Q8IBS5); test: PfCDPK4 kinase inhibitors, biochemical, TCAMS library (AID 1159588; cut-off not given, nearly all actives have IC50 up to about 0.91 µM); settings: recombinant PfCDPK4, Kinase-Glo ATP depletion luminescence
Calcium-dependent protein kinase 4 (Plasmodium falciparum (isolate 3D7)), sequence (Q8IBS5 whole entry, looked up): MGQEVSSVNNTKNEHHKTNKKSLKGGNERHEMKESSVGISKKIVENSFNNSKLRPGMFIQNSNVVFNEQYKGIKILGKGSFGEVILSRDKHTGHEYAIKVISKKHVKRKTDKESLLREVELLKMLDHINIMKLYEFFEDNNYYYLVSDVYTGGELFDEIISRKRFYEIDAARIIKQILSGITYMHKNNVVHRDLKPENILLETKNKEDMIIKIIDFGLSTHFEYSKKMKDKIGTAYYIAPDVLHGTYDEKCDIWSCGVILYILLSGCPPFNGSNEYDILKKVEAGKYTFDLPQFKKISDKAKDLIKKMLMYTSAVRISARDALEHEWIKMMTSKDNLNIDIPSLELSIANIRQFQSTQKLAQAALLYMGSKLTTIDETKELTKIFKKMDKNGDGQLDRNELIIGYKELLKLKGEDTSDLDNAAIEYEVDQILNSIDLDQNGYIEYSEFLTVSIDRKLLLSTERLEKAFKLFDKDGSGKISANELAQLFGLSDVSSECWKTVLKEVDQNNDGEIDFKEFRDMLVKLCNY

Protein kinase 7 (PK7), Plasmodium falciparum 3D7 (PF3D7_0213400), sequence (Q7YTF7 1-343): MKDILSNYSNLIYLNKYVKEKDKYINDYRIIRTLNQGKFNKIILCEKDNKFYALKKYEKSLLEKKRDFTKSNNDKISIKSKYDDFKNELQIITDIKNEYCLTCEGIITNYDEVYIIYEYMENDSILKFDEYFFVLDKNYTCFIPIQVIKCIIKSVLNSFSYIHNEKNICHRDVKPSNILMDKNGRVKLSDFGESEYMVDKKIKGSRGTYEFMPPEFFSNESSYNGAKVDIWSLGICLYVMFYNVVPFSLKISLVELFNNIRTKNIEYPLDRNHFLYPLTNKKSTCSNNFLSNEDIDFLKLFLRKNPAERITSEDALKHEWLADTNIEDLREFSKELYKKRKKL
Plasmodium falciparum protein kinase 6 (PK6, PF3D7_1337100), sequence (Q8IDW1 1-305): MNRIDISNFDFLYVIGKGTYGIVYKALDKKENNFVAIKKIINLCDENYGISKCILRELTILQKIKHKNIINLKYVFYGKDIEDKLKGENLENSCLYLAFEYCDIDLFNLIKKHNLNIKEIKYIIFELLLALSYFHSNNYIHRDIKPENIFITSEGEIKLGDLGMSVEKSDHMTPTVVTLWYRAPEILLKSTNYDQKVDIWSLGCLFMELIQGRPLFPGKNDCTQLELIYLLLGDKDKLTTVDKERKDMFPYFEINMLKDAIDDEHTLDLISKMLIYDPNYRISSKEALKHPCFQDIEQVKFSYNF
Calcium-dependent protein kinase 1 (Plasmodium falciparum (isolate 3D7)), sequence (P62344 whole entry, looked up): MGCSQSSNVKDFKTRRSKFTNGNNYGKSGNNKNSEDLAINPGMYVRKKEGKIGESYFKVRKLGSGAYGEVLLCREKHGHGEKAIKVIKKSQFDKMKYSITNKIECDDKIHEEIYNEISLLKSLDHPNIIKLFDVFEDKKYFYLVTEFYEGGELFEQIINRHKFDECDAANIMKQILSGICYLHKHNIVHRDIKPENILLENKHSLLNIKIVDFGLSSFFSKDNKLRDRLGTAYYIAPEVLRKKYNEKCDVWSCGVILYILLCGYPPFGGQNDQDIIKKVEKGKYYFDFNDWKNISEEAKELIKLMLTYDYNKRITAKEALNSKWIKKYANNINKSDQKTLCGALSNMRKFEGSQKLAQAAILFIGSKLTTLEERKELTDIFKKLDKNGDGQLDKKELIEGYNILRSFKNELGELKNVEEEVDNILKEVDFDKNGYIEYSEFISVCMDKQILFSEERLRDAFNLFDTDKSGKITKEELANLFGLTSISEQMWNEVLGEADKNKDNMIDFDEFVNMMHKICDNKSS
L-lactate dehydrogenase (Plasmodium falciparum (isolate CDC / Honduras)), sequence (Q27743 whole entry, looked up): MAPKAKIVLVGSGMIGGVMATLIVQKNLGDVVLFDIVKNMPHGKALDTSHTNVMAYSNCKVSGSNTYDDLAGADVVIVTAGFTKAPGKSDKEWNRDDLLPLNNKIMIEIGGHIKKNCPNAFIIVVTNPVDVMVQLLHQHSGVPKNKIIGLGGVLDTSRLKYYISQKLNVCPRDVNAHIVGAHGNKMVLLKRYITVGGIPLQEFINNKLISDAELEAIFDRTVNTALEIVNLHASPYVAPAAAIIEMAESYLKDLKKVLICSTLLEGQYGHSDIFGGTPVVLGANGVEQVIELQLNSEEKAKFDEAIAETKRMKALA

SMILES | growth inhibition [1] | inhibition [2] | inhibition [3] | growth inhibition [4] | outcome [5] | outcome [6] | outcome [7] | outcome [8]
OC(CNCCCc1ccccc1)c1cc(OCc2ccccc2)cc(OCc2ccccc2)c1 (configuration not stated) | 85% (active) | 8% | 4% | 93% (active) | inactive | inactive | inactive | inactive
CC(C)c1ccc(-c2nc3ncc(Cl)cc3[nH]2)cc1 | 77% (active) | 3% | -2% | 87% (active) | inactive | inactive | inactive | inactive
COc1cccc(CCN(Cc2ccccc2-c2ccc(CNC3CC(C)(C)NC(C)(C)C3)cc2)C(=O)NC2CCCCC2)c1 | 99% (active) | 97% (active) | -1% | 103% (active) | inactive | inactive | inactive | inactive
CC(C)Oc1cc2c(cc1NS(=O)(=O)c1ccc(-c3ccc(Cl)cc3)cc1)CCN(C)CC2 | 65% (active) | 100% (active) | -3% | 99% (active) | inactive | inactive | inactive | inactive
Cc1nc(N=C(N)N)nc2ccc(C(C)(C)C)cc12 | 91% (active) | 4% | -1% | 96% (active) | inactive | inactive | inactive | inactive
COc1ccc2c(c1C1CCN(CCCCNC(=O)c3ccc(NC(=O)c4ccc(Cl)cc4)cc3)CC1)CCCC2 | 99% (active) | 19% | -2% | 101% (active) | inactive | inactive | inactive | inactive
Oc1cc(Nc2ccnc3cc(-c4cccc(CN5CCOCC5)c4)ccc23)c(F)cc1Cl | 89% (active) | 12% | -4% | 100% (active) | inactive | inactive | inactive | inactive
N#CNC(=NCCCSc1csc(N=C(N)N)n1)NCCCCCCCCN=C(NC#N)NCCSCc1csc(N=C(N)N)n1 | 24% | -1% | -4% | 91% (active) | inactive | inactive | inactive | inactive
O=C(Nc1ccc(C(F)(F)F)cc1)c1cccc(S(=O)(=O)NCC2CCCN(CC3CCCCC3)C2)c1 (configuration not stated) | 4% | 27% | 0% | 97% (active) | inactive | inactive | inactive | inactive
COc1ccc(C2(CNCC(O)c3cccc([N+](=O)[O-])c3)CCCC2)cc1OC (configuration not stated) | 85% (active) | 10% | 5% | 93% (active) | inactive | inactive | inactive | inactive
OC[C@H](Nc1nc(C(Oc2ccccc2)c2ccccc2)nc2[nH]ncc12)c1ccccc1 (some centres not stated) | 45% | 0% | -4% | 98% (active) | inactive | inactive | inactive | inactive
O=C(/C=C/c1ccc(Cl)c(Cl)c1)N1CCC(CN2CCC(Cc3nc4ccccc4[nH]3)CC2)CC1 | 95% (active) | 34% | -2% | 101% (active) | inactive | inactive | inactive | inactive
CCCCN1C(=O)C(c2ccccc2)(c2ccccc2)N=C1N | 34% | 19% | 7% | 87% (active) | inactive | inactive | inactive | inactive
CC(=O)Nc1ccc(C(=O)Nc2cccc(-c3ccc(-c4nc5c(C)cccc5[nH]4)cc3)c2)cn1 | 94% (active) | 25% | 4% | 100% (active) | inactive | inactive | inactive | inactive
CN(Cc1ccccc1)C(=O)CCNS(=O)(=O)c1cc(Br)cnc1N | 61% (active) | -5% | 4% | 91% (active) | inactive | inactive | inactive | inactive
CC(C)(c1ccccc1)c1ccc(O)c(CN2CCOCC2)c1 | 88% (active) | -7% | 2% | 99% (active) | inactive | inactive | inactive | inactive
O=C(CC(=O)C(F)(F)F)c1ccc2c(c1)OCO2 | 0% | 44% | 0% | 96% (active) | inactive | inactive | inactive | inactive
Cc1onc(-c2ccccc2)c1-c1nc(NC2CCCC(C)C2)no1 (configuration not stated) | 46% | 22% | -3% | 101% (active) | inactive | inactive | inactive | inactive
CCCCNCC(O)COc1ccccc1-c1ccc(N/N=C/c2cccc3ccccc23)nn1 (configuration not stated) | 8% | 38% | -4% | 99% (active) | inactive | inactive | inactive | inactive
Cc1cccc2[nH]c(-c3ccc(-c4ccc(NC(=O)C5CCN(C)CC5)cc4)cc3)nc12 | 92% (active) | 28% | 1% | 100% (active) | inactive | inactive | inactive | inactive

SMILES | growth inhibition [1] | inhibition [2] | inhibition [3] | growth inhibition [4] | outcome [5] | outcome [6] | outcome [7] | outcome [8]
Cc1cccc(CNc2nc(C)cc(N[C@@H](CC(C)C)C(=O)NCc3cccc(F)c3)n2)c1 | 32% | 13% | -3% | 91% (active) | inactive | inactive | inactive | inactive
CN(C)c1cccc2c1nc(-c1ccco1)n2CCNCc1ccccc1 | 97% (active) | -1% | 2% | 98% (active) | inactive | inactive | inactive | inactive
O=C(/C=C/c1ccc(Cl)c(Cl)c1)NCCCCCN1CCC(NC(=O)Nc2cccc(Cl)c2Cl)CC1 | 35% | 99% (active) | -5% | 104% (active) | inactive | inactive | inactive | inactive
Cc1cccc2[nH]c(-c3cccc(-c4ccc(NC(=O)Nc5ccc(F)c(F)c5F)cc4)c3)nc12 | 100% (active) | 61% (active) | -4% | 101% (active) | inactive | inactive | inactive | inactive
Cc1nc(N)nc(N)c1OCc1cccc2ccccc12 | 11% | 63% (active) | -1% | 96% (active) | inactive | inactive | inactive | inactive
c1cc(CN2CCC(CCN3CCCCC3)CC2)cc(-c2cccc(-c3nc4ccccc4[nH]3)c2)c1 | 101% (active) | 95% (active) | -3% | 100% (active) | inactive | inactive | inactive | inactive
COc1ccccc1C1CC(c2ccccc2)=NN1C(=O)c1ccccc1 (configuration not stated) | 93% (active) | 13% | -3% | 100% (active) | inactive | inactive | inactive | inactive
COc1ccc(NC(=O)[C@H](CC(C)C)Nc2cc(C)nc(NCCc3cccs3)n2)cc1 | 68% (active) | 5% | 4% | 100% (active) | inactive | inactive | inactive | inactive
CCOC(=O)CCCOc1cc(Cc2cnc(N)nc2N)cc(OC)c1OC | 3% | 12% | -7% | 97% (active) | inactive | inactive | inactive | inactive
CS(=O)(=O)c1cccc(-c2cnc3[nH]cc(-c4ccc(CCC(=O)O)cc4)c3c2)c1 | 99% (active) | 1% | -6% | 97% (active) | inactive | inactive | inactive | inactive
O=C(NC1CCC(CCN2CCc3ccc(-c4cnccn4)cc3CC2)CC1)c1cccc(-n2cccn2)c1 (configuration not stated) | 1% | 23% | -3% | 93% (active) | inactive | inactive | inactive | inactive
CO/C(=C\C=C\c1cc2cc(Cl)c(Cl)cc2[nH]1)C(=O)NCCCN1CCN(C2CCCCC2)CC1 | 97% (active) | 60% (active) | -3% | 99% (active) | inactive | inactive | inactive | inactive
Cc1ccc(CN2CCCN(Cc3ccc(C(=O)Nc4ccc(Cl)cc4)cc3)CC2)s1 | 5% | 53% (active) | 3% | 85% (active) | inactive | inactive | inactive | inactive
COc1cccc(NC(=O)N2CCOC(CCN3CCC4(CCc5ccccc54)CC3)(c3ccc(Cl)c(Cl)c3)C2)c1 (configuration not stated) | 72% (active) | 97% (active) | 5% | 94% (active) | inactive | inactive | inactive | inactive
CN(C)c1ccc(CN2CCC(CNC(=O)c3cc(-c4cccc(C(F)(F)F)c4)cs3)C2)cc1 (configuration not stated) | 34% | 39% | 0% | 96% (active) | inactive | inactive | inactive | inactive
CN1CCN(c2cc3c(cc2Cl)CCN3C(=O)Cc2ccc(Cl)c(NC(=O)Nc3cccc(C#N)c3)c2)CC1 | 40% | -1% | -1% | 99% (active) | inactive | inactive | inactive | inactive
CS(=O)(=O)c1ccccc1CNC(=O)c1ccc(-c2ccc(-c3nc4ccc(C(F)(F)F)cc4[nH]3)s2)cc1 | 76% (active) | 90% (active) | 9% | 96% (active) | inactive | inactive | inactive | inactive
CCOc1cccc(C(=O)Nc2cccc(CN3CCCN(Cc4cccc(O)c4)CC3)c2)c1 | 18% | 17% | -3% | 85% (active) | inactive | inactive | inactive | inactive
CN(C)CCN(C)Cc1ccc(-c2ccc(NC(=O)c3ccc(Cl)cc3)cc2)cc1 | 19% | 51% (active) | -2% | 91% (active) | inactive | inactive | inactive | inactive
